{"source": "the supplement of paper PMC10849652", "note": "About 8,800 targets were measured; listed, in parts, are those with a hit and a random draw of the rest. About 0.5% of all pairs of compound and target were hits.", "data": [{"compound": "CNC(=O)c1ccc(Nc2ncc(C(F)(F)F)c(NCc3nccnc3N(C)S(C)(=O)=O)n2)cc1 [defactinib]", "test": "log2 fold change, soluble protein after heating vs DMSO (PISA); higher = thermal stabilisation; K562 lysate, 10 uM; active = over 0.2 and 3.5 SD of the protein, either way, in both replicates (recomputed)", "outline": "(§1)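 K562 pellets were dounce-homogenised in PBS pH 7.4 containing 1 mM MgCl2, and the crude extract, at 1 mg/mL protein, was exposed to 10 μM compound for 30 min. Aliquots were heated for 3 min across 48°C-58°C, pooled, brought to 0.5% NP-40 at 4°C and spun at 21,000xg for 90 min, with the supernatant taken as soluble protein. TMTpro 16plex LC-MS/MS with equalised channel sums quantified that protein. Values are log-two fold changes in thermal stability relative to solvent controls, taken from duplicates.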", "values": [{"target": "VPS11 (UniProt Q9H270)", "sequence (Q9H270 whole entry, looked up)": "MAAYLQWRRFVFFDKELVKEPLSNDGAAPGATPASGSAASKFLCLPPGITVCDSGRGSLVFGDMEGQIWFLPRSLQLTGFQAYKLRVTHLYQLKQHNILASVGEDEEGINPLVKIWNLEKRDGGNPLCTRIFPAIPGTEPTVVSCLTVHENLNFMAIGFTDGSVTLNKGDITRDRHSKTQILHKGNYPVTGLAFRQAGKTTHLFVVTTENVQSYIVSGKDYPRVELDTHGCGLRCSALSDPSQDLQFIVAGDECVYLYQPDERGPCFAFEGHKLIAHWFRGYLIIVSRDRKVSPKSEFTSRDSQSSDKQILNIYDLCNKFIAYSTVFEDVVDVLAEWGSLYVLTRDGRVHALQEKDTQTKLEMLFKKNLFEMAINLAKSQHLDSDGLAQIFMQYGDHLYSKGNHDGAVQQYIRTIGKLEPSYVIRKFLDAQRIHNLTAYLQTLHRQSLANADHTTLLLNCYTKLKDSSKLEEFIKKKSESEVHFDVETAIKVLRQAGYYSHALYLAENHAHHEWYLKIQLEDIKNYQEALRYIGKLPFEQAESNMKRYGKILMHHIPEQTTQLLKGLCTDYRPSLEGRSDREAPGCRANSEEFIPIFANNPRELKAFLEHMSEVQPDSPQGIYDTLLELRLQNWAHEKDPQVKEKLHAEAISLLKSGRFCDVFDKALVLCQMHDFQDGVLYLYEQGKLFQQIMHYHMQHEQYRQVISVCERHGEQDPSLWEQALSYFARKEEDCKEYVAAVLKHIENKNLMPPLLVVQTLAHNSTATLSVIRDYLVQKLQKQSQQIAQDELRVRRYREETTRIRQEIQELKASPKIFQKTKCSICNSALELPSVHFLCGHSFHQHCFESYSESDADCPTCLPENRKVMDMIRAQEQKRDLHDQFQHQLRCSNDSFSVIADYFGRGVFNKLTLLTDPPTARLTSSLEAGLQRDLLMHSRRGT", "log2 fold change": "0.022 (inactive)"}, {"target": "VPS16 (UniProt Q9H269)", "sequence (Q9H269 whole entry, looked up)": "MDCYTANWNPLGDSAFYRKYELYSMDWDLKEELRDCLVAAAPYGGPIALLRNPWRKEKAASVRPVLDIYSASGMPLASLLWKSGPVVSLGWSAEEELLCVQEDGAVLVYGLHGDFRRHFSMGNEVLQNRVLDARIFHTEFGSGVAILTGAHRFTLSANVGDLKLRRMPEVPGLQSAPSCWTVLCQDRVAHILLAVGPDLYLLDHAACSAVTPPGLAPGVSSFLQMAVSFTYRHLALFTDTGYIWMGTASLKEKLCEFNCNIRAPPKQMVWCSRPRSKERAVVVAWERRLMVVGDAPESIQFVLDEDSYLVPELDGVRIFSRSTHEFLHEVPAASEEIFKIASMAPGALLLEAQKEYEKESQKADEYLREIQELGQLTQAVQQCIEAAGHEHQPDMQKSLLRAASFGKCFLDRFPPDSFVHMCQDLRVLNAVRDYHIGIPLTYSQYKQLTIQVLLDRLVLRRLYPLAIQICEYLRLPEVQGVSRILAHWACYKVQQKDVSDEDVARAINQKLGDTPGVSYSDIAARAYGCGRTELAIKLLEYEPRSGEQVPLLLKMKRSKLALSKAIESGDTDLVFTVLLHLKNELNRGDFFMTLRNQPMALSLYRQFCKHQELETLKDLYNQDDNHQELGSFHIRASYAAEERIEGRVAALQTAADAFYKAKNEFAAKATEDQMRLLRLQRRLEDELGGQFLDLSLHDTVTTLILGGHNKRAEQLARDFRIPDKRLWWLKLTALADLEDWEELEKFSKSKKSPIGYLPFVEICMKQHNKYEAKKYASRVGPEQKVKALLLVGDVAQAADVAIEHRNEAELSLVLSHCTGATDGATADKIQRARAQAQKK", "log2 fold change": "-0.006 (inactive)"}, {"target": "WDR20 isoform 7 (UniProt Q8TBZ3)", "log2 fold change": "-0.049 (inactive)"}, {"target": "VAV3 isoform 4 (UniProt Q9UKW4)", "log2 fold change": "-0.295 (inactive)"}, {"target": "WRNIP1 (UniProt Q96S55)", "sequence (Q96S55 whole entry, looked up)": "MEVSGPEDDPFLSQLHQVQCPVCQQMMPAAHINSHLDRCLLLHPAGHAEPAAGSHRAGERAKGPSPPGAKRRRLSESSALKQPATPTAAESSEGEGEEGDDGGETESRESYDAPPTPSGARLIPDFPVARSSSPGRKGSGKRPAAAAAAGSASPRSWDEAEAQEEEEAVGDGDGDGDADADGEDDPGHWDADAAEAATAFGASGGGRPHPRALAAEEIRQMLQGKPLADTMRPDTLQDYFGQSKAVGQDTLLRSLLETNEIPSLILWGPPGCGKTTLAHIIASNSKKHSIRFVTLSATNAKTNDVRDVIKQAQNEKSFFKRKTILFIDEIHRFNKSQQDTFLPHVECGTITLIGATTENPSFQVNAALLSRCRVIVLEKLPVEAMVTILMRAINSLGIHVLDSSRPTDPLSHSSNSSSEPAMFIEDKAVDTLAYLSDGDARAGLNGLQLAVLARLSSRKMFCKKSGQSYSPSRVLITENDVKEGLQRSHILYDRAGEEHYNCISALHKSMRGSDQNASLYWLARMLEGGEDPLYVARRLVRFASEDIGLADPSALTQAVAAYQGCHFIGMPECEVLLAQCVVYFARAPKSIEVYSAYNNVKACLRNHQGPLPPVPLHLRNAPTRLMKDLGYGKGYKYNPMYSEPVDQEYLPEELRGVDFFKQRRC", "log2 fold change": "0.01 (inactive)"}, {"target": "UNC13D (UniProt Q70J99)", "log2 fold change": "0.026 (inactive)"}, {"target": "VARS (UniProt P26640)", "log2 fold change": "0.025 (inactive)"}, {"target": "UTP18 (UniProt Q9Y5J1)", "sequence (Q9Y5J1 whole entry, looked up)": "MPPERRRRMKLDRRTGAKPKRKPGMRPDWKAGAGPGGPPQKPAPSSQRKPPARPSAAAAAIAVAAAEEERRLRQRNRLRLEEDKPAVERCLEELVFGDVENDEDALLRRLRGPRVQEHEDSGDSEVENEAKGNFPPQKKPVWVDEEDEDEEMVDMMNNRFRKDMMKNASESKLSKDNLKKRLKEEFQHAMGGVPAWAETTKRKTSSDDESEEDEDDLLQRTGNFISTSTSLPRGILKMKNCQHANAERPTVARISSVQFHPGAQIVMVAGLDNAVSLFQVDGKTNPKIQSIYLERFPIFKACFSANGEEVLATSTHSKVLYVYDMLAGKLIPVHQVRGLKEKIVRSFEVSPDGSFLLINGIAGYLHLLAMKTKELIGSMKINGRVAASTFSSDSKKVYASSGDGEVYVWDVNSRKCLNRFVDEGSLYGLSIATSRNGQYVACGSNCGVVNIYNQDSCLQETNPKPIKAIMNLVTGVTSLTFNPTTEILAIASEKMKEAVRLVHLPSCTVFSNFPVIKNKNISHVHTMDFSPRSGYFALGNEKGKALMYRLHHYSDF", "log2 fold change": "-0.086 (inactive)"}]}, {"compound": "CNc1nc(-c2ccc3c(N)n[nH]c3c2)cc(N2C[C@@H](C(=O)NC3CCCCC3)CC[C@H]2C)n1", "test": "log2 fold change, soluble protein after heating vs DMSO (PISA); higher = thermal stabilisation; K562 lysate, 10 uM; active = over 0.2 and 3.5 SD of the protein, either way, in both replicates (recomputed)", "outline": "as §1", "values": [{"target": "YES1 (UniProt P07947)", "log2 fold change": "-0.094 (inactive)"}, {"target": "XAB2 (UniProt Q9HCS7)", "log2 fold change": "0.014 (inactive)"}, {"target": "VCPIP1 (UniProt Q96JH7)", "log2 fold change": "0.113 (inactive)"}, {"target": "ZC3H13 (UniProt Q5T200)", "log2 fold change": "-0.028 (inactive)"}, {"target": "ZNF609 (UniProt O15014)", "log2 fold change": "0.074 (inactive)"}, {"target": "ZC3H11A (UniProt O75152)", "sequence (O75152 whole entry, looked up)": "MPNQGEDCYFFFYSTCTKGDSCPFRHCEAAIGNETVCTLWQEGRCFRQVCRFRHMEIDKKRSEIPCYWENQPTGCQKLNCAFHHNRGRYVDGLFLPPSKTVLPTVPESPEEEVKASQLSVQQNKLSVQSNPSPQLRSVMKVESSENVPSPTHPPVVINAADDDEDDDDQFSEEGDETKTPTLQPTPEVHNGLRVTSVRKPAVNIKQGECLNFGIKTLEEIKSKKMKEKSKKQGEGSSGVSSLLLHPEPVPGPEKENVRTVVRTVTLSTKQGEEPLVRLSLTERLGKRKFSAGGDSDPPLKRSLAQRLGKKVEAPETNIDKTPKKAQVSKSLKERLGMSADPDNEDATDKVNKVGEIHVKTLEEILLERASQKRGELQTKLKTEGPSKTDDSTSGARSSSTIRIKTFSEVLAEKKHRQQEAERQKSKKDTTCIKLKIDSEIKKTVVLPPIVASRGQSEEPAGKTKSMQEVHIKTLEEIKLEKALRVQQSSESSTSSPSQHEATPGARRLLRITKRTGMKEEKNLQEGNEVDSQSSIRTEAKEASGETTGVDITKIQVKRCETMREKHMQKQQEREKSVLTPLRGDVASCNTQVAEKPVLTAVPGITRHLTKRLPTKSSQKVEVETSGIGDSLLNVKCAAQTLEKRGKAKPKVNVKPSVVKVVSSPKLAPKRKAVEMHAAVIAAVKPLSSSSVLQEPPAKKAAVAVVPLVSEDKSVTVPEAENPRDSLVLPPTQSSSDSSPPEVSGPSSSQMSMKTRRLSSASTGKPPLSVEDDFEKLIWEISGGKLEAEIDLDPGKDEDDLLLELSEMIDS", "log2 fold change": "-0.023 (inactive)"}, {"target": "VPS28 (UniProt Q9UK41)", "sequence (Q9UK41 whole entry, looked up)": "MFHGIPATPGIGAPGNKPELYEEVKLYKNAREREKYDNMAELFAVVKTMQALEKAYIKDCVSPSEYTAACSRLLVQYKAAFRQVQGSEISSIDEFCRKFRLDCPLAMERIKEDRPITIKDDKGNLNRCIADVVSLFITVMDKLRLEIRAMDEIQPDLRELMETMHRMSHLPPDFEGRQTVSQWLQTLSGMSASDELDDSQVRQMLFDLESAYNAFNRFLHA", "log2 fold change": "-0.078 (inactive)"}, {"target": "ZMYM4 (UniProt Q5VZL5)", "log2 fold change": "0.188 (inactive)"}, {"target": "ZNF217 (UniProt O75362)", "log2 fold change": "-0.004 (inactive)"}, {"target": "YDJC (UniProt A8MPS7)", "log2 fold change": "0.014 (inactive)"}, {"target": "XPNPEP1 isoform 3 (UniProt Q9NQW7)", "log2 fold change": "-0.045 (inactive)"}, {"target": "USP9X (UniProt Q93008)", "log2 fold change": "-0.04 (inactive)"}, {"target": "UQCRC2 (UniProt P22695)", "log2 fold change": "0.01 (inactive)"}, {"target": "WRB (UniProt O00258)", "sequence (O00258 whole entry, looked up)": "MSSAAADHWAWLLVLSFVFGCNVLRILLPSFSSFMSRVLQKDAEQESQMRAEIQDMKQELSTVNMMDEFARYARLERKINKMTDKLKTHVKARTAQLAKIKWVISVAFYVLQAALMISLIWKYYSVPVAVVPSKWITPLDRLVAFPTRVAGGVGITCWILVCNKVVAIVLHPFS", "log2 fold change": "0.044 (inactive)"}, {"target": "ZBTB33 (UniProt Q86T24)", "sequence (Q86T24 whole entry, looked up)": "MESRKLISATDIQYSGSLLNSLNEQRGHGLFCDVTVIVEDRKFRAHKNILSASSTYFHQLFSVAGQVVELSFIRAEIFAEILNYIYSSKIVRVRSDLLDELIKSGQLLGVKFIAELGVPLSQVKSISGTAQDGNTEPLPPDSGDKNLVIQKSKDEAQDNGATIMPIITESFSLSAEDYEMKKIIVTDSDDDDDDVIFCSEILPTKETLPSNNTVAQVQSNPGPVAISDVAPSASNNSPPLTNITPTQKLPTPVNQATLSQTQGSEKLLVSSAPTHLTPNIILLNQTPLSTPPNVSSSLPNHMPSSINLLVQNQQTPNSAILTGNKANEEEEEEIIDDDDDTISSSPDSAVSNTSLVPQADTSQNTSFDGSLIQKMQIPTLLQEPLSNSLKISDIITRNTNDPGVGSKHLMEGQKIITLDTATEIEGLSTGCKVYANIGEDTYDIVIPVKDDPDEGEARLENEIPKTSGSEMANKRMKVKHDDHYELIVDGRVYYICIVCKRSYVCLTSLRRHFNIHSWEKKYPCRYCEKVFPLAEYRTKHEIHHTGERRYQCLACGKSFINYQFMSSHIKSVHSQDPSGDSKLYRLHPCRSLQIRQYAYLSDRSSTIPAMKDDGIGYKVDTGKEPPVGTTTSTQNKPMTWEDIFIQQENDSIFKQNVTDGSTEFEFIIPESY", "log2 fold change": "0.119 (inactive)"}]}]}
